Compounds with a hit are over-represented: about 19% of the library has one in this group of screens.
KB-V1 cytotox: kills drug-selected multidrug resistant KB-V1 cells; KB-V1 MDR cells viability, CellTiter-Glo, 72 h; Potency, µM (highest dose often 46.1 µM), actives largely listed as cytotoxic; 400,000 compounds, 3.4% hits; further: nearly all actives have a fitted effect of over 60% in size
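Cytotoxicity toward P-gp-expressing KB-V1 cells was determined as loss of CellTiter-Glo luminescence after 72 h at 37 degrees C. Compounds were tested in quantitative HTS format across a concentration range, with curves fitted to normalized data.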
DT40 TDP1 CPT: growth inhibition of DT40 Tdp1-/-;hTDP1 cells with camptothecin (screen for TDP1 inhibitors); chicken DT40 Tdp1-/-;hTDP1 cells + 20 nM CPT, ATP luminescence, 48 h; Potency, µM (doses to about 46.2 µM), without a hit: at the highest dose activity change, negative = growth inhibition, usual class: inhibitors; 420,000 compounds, 12% hits; AID 686979; further: nearly all actives have a fitted effect of over 55% in size
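Chicken DT40 Tdp1-/- cells stably complemented with human TDP1 were seeded at 400 cells/well in medium containing 20 nM camptothecin, exposed to pin-transferred compounds, and grown at 37 °C for at least 48 hr. Viability was read as ATP luminescence.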
TDP1 cell noCPT: qHTS for Inhibitors of human tyrosyl-DNA phosphodiesterase 1 (TDP1): qHTS in cells in absence of CPT. Potency, µM (top dose mostly 46.2 µM), without a hit: at the top dose activity change, negative = growth inhibition, usual class: inhibitors. AID 686978, 2013. DT40 Tdp1-/- hTDP1 cells, no CPT, ATP luminescence, 48 h. 420,000 compounds, 15% hits; further: nearly all actives have a fitted effect of over 55% in size
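Growth kinetics read by CellTiter-Glo luminescence after ≥48 hr at 37 °C. Cells: DT40 Tdp1-/- stably carrying human TDP1, 400 per well, compound exposure in the absence of CPT (DMSO vehicle).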
KB-3-1 tox: KB-3-1 parental cell cytotoxicity. KB-3-1 viability, CellTiter-Glo ATP luminescence, 72 h. Potency, µM (highest dose often 46.1 µM), hits mostly cytotoxic. 400,000 compounds, 1.4% hits; further: nearly all actives have a fitted effect of over 60% in size
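KB-3-1 parental drug-naive adenocarcinoma cells in DMEM/10% FBS, incubated 72 h at 37 C with pin-transferred compounds across a concentration series. Viability by CellTiter-Glo luminescence; concentration-response curves fitted after normalization.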
HT1080 IDH1KD tx: HT-1080 IDH1 knockdown cell toxicity (counter line) | HT-1080 IDH1 knockdown viability, ATP luminescence, 48 h | Potency, µM (doses to about 46.1 µM), inactives show at the highest dose activity, negative = toxicity, hits mostly cytotoxic | 360,000 compounds, 2% hits;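 further: 0% = DMSO wells and -100% = cell-free medium wells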
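Luminescent ATP read-out (CellTiter-Glo, 10 min at room temperature) after 48 h compound exposure at 37 °C gave viability of IDH1-knockdown HT-1080 cells. Activity was normalised to DMSO and cell-free wells, then fitted as concentration-response curves.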
HT1080-NT tox: kills 2HG-producing HT-1080-NT fibrosarcoma cells. AID 686970. 360,000 compounds, 1.6% hits. HT-1080-NT fibrosarcoma viability, CellTiter-Glo ATP luminescence, 48 h. Potency, µM (titrated, usually from 46.1 µM), inactives show top-dose activity, negative = less viability, usual class: cytotoxic;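 further: NT is the 2HG producing partner of a matched IDH1 knockdown line; 0% = DMSO-treated cells and -100% = media-only wells without cells; nearly all actives have a fitted effect of over 55% in size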
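Viability of the 2HG-overproducing fibrosarcoma line after 48 hours of compound exposure at 37 degrees C was determined by luminescence with CellTiter-Glo, and concentration-effect curves were then fitted and categorized.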
* = called active by the depositor; i = inactive; ? = inconclusive; · = not tested or not shown; ! = a repeat was not active; [ ] = remark or other dose. The call rests on the fitted dose curve; in most records, active means well fitted curve in the direction sought with a large enough effect; inconclusive means small, poorly fitted or top-dose-only effect, or another doubt; inactive means no such curve, though single readings can be large; an effect the other way counts as inactive or inconclusive. Unless noted, on the % scale 0 is the no-effect control and ±100 the full control effect; potency means the concentration at half of the fitted maximal effect.

SMILES | KB-V1 cytotox | DT40 TDP1 CPT | TDP1 cell noCPT | KB-3-1 tox | HT1080 IDH1KD tx | HT1080-NT tox
O=c1[nH]c2ccccc2n1C1CCN(C(CCc2ccccc2)c2nnnn2-c2ccc3c(c2)OCCO3)CC1 (stereo not given) | 23µM* | 3.7µM* | 2.9µM* | ? | 15µM* | 13µM*
C[C@@H]1CN([C@@H](C)CO)C(=O)c2c(c3ccccc3n2C)-c2ccccc2CO[C@H]1CN(C)C(=O)[C@H](C)c1ccccc1 | ? | 16µM* | 18µM* | ? | ? | ?
CC1NC(=O)NC(=O)C1Br (stereo not given) | i | -19% | 14% | i | 2% | -3%
Brc1ccc2c(c1)C(OC1CN3CCC1CC3)c1ccccc1CS2 (stereo not given) | ? | 13µM* | 5.2µM* | ? | ? | -29%
CC(=O)[C@@]1(O)CC[C@H]2[C@@H]3CCC4=CC(=O)CC[C@]4(C)C3(F)[C@@H](O)C[C@@]21C (stereo not given in full) | · | 13% | -14% | · | · | ·
COc1ccc(CC(=O)C2C(=O)N(C)c3ccccc32)cc1OC (stereo not given) | ? | -11% | ? | i | -19% | -3%
Fc1ccccc1CNCCc1c[nH]c2ccccc12 | i | 16µM* | ? | i | -15% | -19%
CC(C)(C)NC(=S)/N=C(\N)N[N+](=O)[O-] | ? | -7% | 19% | i | 4% | 13%
COc1cc(OC)c([C@H]2C=C(C)[C@H]3C[C@@H]2C3(C)C)c(OC)c1 | i | -24% | ? | i | -20% | -9%
CCCC1(CCO)C(=O)NC(=S)NC1=O | i | 11% | 0% | ? | -1% | 0%
COc1cc(CCN)cc(OC)c1OC | · | 5%[92.5 µM] | -13%[92.5 µM] | · | · | ·
CC1(C)C(O)CC(O)[C@]2(C)C1CC(O)[C@]1(C)C2CC[C@@]2(C)C(c3ccoc3)CC3OC312 (stereo not given in full) | · | -8% | -13% | · | · | ·
CCn1cc(CN2CCCC(C(=O)c3cccc(OC)c3)C2)c(C)n1 (stereo not given) | i | -21% | -27% | i | 0% | -3%
CC1(C)C(C(=O)N2CCN(C(=O)c3ccccc3)CC2)C1(C)C | i | -19% | -10% | i | -1% | -4%
COc1cccc(Nc2nc(C(N)Cc3ccc(F)cc3)cs2)n1 (stereo not given) | ? | 18µM* | 8.2µM* | ? | 15µM* | 23µM*
CC(=O)OC(C)(C)/C=C/C(=O)C(C)(O)C1C(O)CC2(C)C3CC=C4C(CC(O)C(=O)C4(C)C)C3(C)C(=O)CC12C (stereo not given) | 0.46µM* | 0.026µM* | 0.016µM* | 0.16µM* | 0.046µM* | 0.12µM*
Cc1ncoc1C(=O)NCC1=C(c2ccc(S(C)(=O)=O)cc2)C[C@@H]2CC[C@H]1N2Cc1ccco1 | i | 2% | 4% | ? | 5% | 4%
Cc1c(C(=O)c2ccc3ccccc3c2)c2cccc3c2n1[C@H](CN1CCOCC1)CO3 | · | 12µM* | ? | · | · | ·
CCCCn1nnnc1C(C1CC1)N1CCC(n2c(=O)[nH]c3ccccc32)CC1 (stereo not given) | ? | ? | ? | i | 8% | -3%
NCC(=O)c1ccccc1 | ? | ? | 0% | ? | 3% | 0%
CCOC(=O)c1c(NC(=O)c2c(N)n(CCCOC)c3nc4ccccc4nc23)sc2c1CCCC2 | i | -4% | ? | i | -1% | 0%
COc1ccc(OC(=O)N(C)C[C@@H]2OCc3cnnn3CCCC(=O)N([C@@H](C)CO)C[C@@H]2C)cc1 | i | -3% | -25% | i | 3% | -1%
O=C(NC1CCCCC1)N1Cc2cc(-c3ccccc3)ccc2-n2nncc2C1 | ? | ? | ? | i | ? | -25%
C=C1C(C)C2C(Cc3ccccc3)NC(=O)C23OC(=O)/C=C/C(O)CCCC(C)C/C=C/C3C1O (stereo not given) | ? | 1.5µM* | 2.1µM* | ? | 8.2µM* | ?
CCCCn1c(N)c(C(=O)OCCOC)c2nc3ccccc3nc21 | ? | 3% | -26% | i | 16% | 14%
SMILES | KB-V1 cytotox | DT40 TDP1 CPT | TDP1 cell noCPT | KB-3-1 tox | HT1080 IDH1KD tx | HT1080-NT tox
COC(=O)C1=C(c2ccccc2OCc2ccccc2)C[C@@H]2CC[C@H]1N2C(=O)NCc1ccc([N+](=O)[O-])cc1 | i | 23µM* | ? | ? | ? | ?
CCOc1cc2c(cc1OCC)-n1cccc1C(c1cc(C)c(OC)cc1C)NC2 (stereo not given) | i | 10µM* | 7.3µM* | i | -16% | -20%
CCc1ccc(-n2nc(C)c3c2NC(=O)CSC3c2ccccc2C)cc1 (stereo not given) | i | ? | 18µM* | i | · | ·
CC(Sc1ncnc2sccc12)C(=O)Nc1ccc(S(=O)(=O)N2CCOCC2)cc1 (stereo not given) | 23µM* | ? | -33% | i | -2% | -5%
NC(=O)c1ccsc1NC(=O)COC(=O)Cc1ccccc1 | i | -6% | ? | i | -5% | 1%
CN(CCc1ccccc1)Cc1c[nH]c2ccccc12 | ? | 0.82µM* | 1.5µM* | ? | -10% | -20%
COc1cc(CN2C(=O)NC(=O)C3(Cc4cc(C)ccc4N(C)C3)C2=O)cc(OC)c1 (stereo not given) | i | ? | 0.01µM* | i | ? | ?
CC1(C)S[C@@H]2[C@H](N3C(=O)C(c4ccccc4)NC3(C)C)C(=O)N2[C@H]1C(=O)O (stereo not given in full) | · | 3% | -13% | · | · | ·
O=C(CN1C(=O)c2ccccc2C1=O)N1CCN(c2nnc(-c3ccccc3)c3ccccc23)CC1 | ? | -19% | ? | ? | -8% | -4%
CC12Cc3cn[nH]c3C=C1CCC1C2CCC2(C)C1CCC2(C)O (stereo not given) | ? | ? | ? | i | -17% | -10%
Cc1ccc2c(c1)cc(C(=O)Nc1ccccc1C)n2C | · | ? | 1.2µM* | · | · | ·
COc1ccc(NC(=O)Nc2ccc3c(c2)C(=O)N([C@H](C)CO)C[C@H](C)[C@@H](CN(C)S(=O)(=O)c2ccc(OC)cc2)O3)cc1 | i | ? | ? | i | -5% | -13%
COc1ccc(C(=O)Nc2ccccc2-c2nnn(CC(=O)Nc3ccc4c(c3)OCCO4)n2)cc1 | ? | ? | ? | i | 2% | -1%
COC(=O)C1=C(c2cccc(OCc3ccccc3)c2)C[C@@H]2CC[C@H]1N2C(=O)NCCN1CCOCC1 | ? | 16µM* | ? | ? | ? | -20%

From PubChem BioAssay
